Here are results for one sequence from paper PMC7862700, “An all-to-all approach to the identification of sequence-specific readers for epigenetic DNA modifications on cytosine”.

Test in all cases: DAPPL (digital affinity profiling via proximity ligation, sequencing); 10 mM Tris-HCl pH 7.5, 50 mM NaCl, 1 mM DTT, 4% glycerol, room temperature, 30 min; GST-TFs on glutathione beads, 16-mer random dsDNA library, 0.1% formaldehyde crosslink after washing; high values mean tight binding
One experiment deals with T1, FEV (Homo sapiens, UniProt Q99581 1-238).
T1 sequence: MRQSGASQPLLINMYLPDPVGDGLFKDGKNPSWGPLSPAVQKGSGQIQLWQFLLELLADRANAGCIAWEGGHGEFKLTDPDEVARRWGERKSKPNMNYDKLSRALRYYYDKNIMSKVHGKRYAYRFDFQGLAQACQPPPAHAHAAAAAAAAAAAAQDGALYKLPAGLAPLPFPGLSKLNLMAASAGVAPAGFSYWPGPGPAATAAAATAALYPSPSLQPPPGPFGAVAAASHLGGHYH
As to conditions: protein: recombinant; tags: N-terminal GST; dsDNA, one strand shown. The procedure, abridged:
(§1)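 Each value of binding signal is a hexamer's read frequency for a factor divided by the same hexamer's frequency in the tag-only sample. Barcoded, bead-captured GST fusions of human transcription factors made in yeast were pooled with that sample and incubated with 200 nmole of a random double-stranded 16-mer DNA library in Tris/NaCl/DTT/glycerol buffer at room temperature for 30 min. Washing, 0.1% formaldehyde crosslinking, proximity ligation, PCR and Illumina NextSeq500 sequencing followed.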

A further experiment concerns the target ETV5 (Homo sapiens, UniProt P41161 1-510). As to conditions: protein: recombinant; tags: N-terminal GST; dsDNA, one strand shown. The procedure, abridged:
as §1

The target of the next experiment is HSF1 (Homo sapiens, UniProt Q00613 1-529). As to conditions: protein: recombinant; tags: N-terminal GST; chain copies: 3; dsDNA, one strand shown. The procedure, abridged:
as §1

In a further experiment the target is T2, SPIC (Homo sapiens, UniProt Q8N5J4 1-248).
T2 sequence: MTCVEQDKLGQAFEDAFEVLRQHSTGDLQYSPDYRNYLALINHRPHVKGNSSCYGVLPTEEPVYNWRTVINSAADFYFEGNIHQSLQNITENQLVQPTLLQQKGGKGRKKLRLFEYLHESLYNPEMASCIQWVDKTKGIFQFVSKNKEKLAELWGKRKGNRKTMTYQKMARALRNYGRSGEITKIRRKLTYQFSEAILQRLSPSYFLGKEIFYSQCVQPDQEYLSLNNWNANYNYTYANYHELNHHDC
As to conditions: protein: recombinant; tags: N-terminal GST; dsDNA, one strand shown. The method, boiled down:
as §1

A further experiment concerns the target ELF4 (Homo sapiens, UniProt Q99607 1-663). The note with it: protein: recombinant; tags: N-terminal GST; dsDNA, one strand shown. The procedure, abridged:
as §1

The next experiment deals with T3, ELK4 (Homo sapiens, UniProt P28324-2 1-405).
T3 sequence: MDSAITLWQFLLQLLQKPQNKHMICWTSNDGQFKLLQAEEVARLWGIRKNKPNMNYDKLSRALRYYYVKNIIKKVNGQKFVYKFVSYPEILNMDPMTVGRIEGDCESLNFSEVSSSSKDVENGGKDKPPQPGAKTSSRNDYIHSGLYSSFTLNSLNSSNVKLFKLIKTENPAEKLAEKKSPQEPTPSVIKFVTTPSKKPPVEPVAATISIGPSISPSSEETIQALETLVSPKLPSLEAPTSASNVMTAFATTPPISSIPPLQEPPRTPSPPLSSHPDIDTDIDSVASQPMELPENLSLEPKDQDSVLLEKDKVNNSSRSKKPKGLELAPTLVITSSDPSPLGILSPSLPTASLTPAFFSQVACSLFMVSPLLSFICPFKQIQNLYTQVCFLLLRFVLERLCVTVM
The note with it: protein: recombinant; tags: N-terminal GST; dsDNA, one strand shown. The method, boiled down:
as §1

The next experiment concerns the target T4, ETV2 (Homo sapiens, UniProt O00321 1-342).
T4 sequence: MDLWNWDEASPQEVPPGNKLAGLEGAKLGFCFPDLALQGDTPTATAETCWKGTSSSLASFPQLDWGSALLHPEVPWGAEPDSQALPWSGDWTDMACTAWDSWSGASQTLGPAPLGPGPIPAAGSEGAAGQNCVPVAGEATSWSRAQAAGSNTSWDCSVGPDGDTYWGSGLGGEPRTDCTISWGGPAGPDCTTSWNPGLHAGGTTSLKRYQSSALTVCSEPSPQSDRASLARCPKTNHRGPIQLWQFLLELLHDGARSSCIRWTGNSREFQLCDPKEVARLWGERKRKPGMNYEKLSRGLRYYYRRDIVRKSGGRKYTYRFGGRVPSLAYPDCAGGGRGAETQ
The note with it: protein: recombinant; tags: N-terminal GST; dsDNA, one strand shown. The method, boiled down: as §1

For the next experiment, the target named is T5, ELF3 (Homo sapiens, UniProt P78545 1-371).
T5 sequence: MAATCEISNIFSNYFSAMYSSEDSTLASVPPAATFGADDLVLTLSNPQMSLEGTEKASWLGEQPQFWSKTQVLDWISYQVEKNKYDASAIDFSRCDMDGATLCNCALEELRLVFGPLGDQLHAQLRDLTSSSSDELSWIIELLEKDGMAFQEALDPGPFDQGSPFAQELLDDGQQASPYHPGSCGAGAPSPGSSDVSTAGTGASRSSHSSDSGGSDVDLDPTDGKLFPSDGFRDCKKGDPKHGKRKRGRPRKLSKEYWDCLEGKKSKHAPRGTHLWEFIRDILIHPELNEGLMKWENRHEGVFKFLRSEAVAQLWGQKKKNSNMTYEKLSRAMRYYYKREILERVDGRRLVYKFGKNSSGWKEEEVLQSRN
As to conditions: protein: recombinant; tags: N-terminal GST; dsDNA, one strand shown. The method, boiled down: as §1

Another experiment addresses CRX (Homo sapiens, UniProt O43186 1-299). The note with it: protein: recombinant; tags: N-terminal GST; dsDNA, one strand shown. The method, boiled down:
as §1

The target of the next experiment is ETV1 (Homo sapiens, UniProt P50549 1-477). As to conditions: protein: recombinant; tags: N-terminal GST; dsDNA, one strand shown. The procedure, abridged: as §1
Another experiment concerns the target T6, ERF (Homo sapiens, UniProt P50548 1-548).
T6 sequence: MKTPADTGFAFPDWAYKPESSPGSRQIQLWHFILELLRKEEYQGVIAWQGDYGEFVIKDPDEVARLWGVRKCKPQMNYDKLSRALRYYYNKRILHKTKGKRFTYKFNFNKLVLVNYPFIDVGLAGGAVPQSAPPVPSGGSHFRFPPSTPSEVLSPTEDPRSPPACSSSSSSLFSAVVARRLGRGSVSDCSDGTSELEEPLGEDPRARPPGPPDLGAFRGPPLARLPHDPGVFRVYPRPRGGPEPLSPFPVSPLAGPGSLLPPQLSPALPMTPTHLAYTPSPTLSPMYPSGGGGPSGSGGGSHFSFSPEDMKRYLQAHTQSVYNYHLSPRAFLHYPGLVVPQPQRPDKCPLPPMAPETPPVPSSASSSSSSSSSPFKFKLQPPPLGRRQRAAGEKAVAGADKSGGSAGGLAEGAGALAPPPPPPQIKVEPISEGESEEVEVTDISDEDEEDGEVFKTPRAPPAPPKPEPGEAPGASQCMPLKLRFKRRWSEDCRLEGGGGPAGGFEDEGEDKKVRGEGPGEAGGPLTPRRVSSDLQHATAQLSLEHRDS
The note with it: protein: recombinant; tags: N-terminal GST; dsDNA, one strand shown. The procedure, abridged: as §1

In the next experiment the target is T7, ETV3L (Homo sapiens, UniProt Q6ZN32 1-361).
T7 sequence: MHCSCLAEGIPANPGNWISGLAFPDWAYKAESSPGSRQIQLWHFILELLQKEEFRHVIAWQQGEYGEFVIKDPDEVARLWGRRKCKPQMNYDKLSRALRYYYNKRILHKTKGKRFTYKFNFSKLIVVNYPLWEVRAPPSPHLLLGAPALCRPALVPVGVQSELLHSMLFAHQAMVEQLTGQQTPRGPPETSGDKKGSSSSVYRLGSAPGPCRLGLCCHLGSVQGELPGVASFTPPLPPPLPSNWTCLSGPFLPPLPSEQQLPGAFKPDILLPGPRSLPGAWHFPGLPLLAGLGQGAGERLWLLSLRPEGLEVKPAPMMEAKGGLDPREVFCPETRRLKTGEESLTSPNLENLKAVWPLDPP
The note with it: protein: recombinant; tags: N-terminal GST; dsDNA, one strand shown. The method, boiled down:
as §1

The next experiment concerns the target T8, ETS2 (Homo sapiens, UniProt P15036 1-469).
T8 sequence: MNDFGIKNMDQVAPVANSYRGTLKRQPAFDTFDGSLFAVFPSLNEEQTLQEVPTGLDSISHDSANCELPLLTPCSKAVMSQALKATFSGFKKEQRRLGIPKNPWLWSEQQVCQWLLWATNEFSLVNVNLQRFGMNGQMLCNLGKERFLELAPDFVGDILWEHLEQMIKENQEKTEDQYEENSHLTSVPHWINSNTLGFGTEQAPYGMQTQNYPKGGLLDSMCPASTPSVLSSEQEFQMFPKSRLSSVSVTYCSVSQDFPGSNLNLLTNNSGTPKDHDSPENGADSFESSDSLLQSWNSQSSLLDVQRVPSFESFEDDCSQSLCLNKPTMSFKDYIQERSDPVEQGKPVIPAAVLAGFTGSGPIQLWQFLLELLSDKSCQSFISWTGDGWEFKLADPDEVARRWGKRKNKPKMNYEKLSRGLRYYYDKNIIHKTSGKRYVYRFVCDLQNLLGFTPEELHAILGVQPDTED
The note with it: protein: recombinant; tags: N-terminal GST; dsDNA, one strand shown. The method, boiled down:
as §1

A further experiment addresses T9, SPDEF (Homo sapiens, UniProt O95238 1-335).
T9 sequence: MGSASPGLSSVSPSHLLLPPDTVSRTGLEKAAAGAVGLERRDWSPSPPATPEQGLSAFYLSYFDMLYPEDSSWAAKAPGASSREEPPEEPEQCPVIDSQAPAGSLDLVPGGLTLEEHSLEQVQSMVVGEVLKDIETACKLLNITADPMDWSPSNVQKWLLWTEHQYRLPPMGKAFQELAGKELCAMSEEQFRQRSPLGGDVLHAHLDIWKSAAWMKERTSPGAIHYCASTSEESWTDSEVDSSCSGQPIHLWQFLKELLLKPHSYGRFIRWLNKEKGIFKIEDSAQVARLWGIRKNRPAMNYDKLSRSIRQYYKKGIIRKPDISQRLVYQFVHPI
As to conditions: protein: recombinant; tags: N-terminal GST; dsDNA, one strand shown. The procedure, abridged:
as §1

For the next experiment, the target named is T10, ETV7 (Homo sapiens, UniProt Q9Y603 1-341).
T10 sequence: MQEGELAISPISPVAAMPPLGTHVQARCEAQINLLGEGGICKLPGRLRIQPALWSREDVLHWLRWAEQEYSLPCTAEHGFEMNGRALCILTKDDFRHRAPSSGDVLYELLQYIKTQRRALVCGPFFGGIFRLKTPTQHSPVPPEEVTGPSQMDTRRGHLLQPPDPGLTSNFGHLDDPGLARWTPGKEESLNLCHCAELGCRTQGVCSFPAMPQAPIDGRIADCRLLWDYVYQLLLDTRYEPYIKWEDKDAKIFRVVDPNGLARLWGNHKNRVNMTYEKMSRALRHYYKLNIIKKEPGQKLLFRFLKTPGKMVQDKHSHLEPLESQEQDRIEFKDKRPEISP
The note with it: protein: recombinant; tags: N-terminal GST; dsDNA, one strand shown. The method, boiled down:
as §1

Another experiment addresses T11, ELF5 (Homo sapiens, UniProt Q9UKW6-2 1-255).
T11 sequence: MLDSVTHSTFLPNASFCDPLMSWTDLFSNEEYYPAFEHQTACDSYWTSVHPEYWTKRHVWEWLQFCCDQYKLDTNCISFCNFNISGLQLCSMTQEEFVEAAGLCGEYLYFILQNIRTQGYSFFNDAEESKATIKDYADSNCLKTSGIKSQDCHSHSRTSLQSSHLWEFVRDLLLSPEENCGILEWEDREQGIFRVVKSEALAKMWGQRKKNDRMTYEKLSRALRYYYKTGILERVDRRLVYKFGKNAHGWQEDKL
As to conditions: protein: recombinant; tags: N-terminal GST; dsDNA, one strand shown. The method, boiled down:
as §1

A further experiment addresses T12, ETV3 (Homo sapiens, UniProt P41162-2 1-143).
T12 sequence: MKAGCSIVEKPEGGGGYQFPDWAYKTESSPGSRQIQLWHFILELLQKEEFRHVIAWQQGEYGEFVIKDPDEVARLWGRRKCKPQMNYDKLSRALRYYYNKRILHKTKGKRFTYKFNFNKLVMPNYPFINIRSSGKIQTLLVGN
The note with it: protein: recombinant; tags: N-terminal GST; dsDNA, one strand shown. The method, boiled down:
as §1

The target in the next experiment is ETV6 (Homo sapiens, UniProt P41212 1-452). The note with it: protein: recombinant; tags: N-terminal GST; dsDNA, one strand shown. The method, boiled down: as §1
ETV6, sequence (P41212 whole entry): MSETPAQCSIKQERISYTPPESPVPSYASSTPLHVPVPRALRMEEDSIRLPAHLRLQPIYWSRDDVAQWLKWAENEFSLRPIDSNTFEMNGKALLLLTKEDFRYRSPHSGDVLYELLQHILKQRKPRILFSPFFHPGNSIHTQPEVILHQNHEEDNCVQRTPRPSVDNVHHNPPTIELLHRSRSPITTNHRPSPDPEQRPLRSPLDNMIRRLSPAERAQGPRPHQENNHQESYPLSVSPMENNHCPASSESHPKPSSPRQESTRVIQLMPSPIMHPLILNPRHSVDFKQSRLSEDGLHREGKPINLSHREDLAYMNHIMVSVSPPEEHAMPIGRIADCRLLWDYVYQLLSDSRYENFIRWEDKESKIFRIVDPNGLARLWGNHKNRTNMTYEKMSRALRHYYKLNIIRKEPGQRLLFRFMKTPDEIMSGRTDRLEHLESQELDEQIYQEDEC

CRX, sequence (O43186 whole entry): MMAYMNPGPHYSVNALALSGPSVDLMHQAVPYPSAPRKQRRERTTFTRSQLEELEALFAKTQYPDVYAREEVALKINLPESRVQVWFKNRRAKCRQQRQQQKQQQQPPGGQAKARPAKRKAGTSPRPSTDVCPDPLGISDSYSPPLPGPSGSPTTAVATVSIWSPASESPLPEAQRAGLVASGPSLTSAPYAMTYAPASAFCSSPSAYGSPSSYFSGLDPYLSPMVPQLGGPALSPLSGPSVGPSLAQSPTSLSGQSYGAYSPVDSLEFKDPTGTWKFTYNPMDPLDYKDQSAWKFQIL
ETV1, sequence (P50549 whole entry): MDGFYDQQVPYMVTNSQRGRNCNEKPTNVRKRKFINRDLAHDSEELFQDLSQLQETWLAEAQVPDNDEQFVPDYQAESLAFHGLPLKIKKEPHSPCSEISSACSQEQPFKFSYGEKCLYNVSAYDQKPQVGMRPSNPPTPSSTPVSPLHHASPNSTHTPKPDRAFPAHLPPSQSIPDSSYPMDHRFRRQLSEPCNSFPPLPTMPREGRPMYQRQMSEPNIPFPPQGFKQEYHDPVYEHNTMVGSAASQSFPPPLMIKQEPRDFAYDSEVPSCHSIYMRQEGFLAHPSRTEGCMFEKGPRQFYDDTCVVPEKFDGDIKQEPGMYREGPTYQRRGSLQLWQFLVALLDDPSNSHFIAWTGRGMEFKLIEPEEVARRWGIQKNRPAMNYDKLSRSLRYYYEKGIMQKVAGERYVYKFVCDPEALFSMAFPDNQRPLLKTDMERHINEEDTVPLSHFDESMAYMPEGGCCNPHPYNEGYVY
HSF1, sequence (Q00613 whole entry): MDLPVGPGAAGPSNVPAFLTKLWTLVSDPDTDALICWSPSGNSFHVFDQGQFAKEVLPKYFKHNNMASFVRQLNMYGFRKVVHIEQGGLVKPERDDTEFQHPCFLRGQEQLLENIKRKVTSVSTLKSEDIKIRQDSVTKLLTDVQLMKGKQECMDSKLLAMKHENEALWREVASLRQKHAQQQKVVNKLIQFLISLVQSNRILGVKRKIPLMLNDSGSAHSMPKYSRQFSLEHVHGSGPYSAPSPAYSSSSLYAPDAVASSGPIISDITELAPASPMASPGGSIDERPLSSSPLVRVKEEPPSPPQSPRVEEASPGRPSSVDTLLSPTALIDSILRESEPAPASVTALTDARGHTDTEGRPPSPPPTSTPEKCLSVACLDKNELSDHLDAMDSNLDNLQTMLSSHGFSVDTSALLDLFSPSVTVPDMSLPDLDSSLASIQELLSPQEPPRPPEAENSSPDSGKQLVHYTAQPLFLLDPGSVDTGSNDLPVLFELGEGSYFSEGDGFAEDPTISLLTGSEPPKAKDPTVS
ELF4, sequence (Q99607 whole entry): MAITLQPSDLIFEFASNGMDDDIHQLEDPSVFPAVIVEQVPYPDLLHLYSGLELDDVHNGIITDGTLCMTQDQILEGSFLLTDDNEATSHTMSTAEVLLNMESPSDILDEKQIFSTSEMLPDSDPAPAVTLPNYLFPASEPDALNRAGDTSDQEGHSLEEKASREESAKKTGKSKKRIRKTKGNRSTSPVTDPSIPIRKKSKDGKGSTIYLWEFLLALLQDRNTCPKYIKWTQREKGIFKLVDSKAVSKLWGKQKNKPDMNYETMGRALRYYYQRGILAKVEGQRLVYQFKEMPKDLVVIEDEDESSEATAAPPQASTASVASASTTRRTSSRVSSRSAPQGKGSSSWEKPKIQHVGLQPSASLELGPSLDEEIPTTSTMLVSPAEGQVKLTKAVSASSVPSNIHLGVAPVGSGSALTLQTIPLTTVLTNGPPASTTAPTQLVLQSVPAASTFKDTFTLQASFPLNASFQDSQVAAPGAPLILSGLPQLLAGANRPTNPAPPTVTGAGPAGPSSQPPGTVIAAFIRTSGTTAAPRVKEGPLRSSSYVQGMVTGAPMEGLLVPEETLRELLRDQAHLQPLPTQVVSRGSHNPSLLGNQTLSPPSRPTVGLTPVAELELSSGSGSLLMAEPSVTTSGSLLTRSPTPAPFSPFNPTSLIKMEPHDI
ETV5, sequence (P41161 whole entry): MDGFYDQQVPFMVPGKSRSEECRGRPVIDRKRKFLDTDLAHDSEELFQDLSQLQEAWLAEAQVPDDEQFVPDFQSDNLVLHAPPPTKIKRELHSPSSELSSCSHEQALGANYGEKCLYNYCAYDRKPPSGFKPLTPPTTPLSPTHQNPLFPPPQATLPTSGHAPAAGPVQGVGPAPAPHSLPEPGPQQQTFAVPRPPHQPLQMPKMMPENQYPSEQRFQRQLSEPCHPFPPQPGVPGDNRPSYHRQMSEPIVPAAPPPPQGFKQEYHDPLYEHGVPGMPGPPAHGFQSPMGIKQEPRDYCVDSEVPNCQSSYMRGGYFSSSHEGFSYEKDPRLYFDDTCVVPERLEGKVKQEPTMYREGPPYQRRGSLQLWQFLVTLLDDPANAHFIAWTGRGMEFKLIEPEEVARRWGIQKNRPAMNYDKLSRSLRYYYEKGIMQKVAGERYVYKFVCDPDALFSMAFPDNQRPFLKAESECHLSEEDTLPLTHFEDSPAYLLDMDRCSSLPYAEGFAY

With CTGGCT, the binding signal is 1.16 fold enrichment (6-mer frequency, TF over GST control) with FEV; 1.13 fold enrichment (6-mer frequency, TF over GST control) with ETV5; 1.27 fold enrichment (6-mer frequency, TF over GST control) with HSF1; 1.13 fold enrichment (6-mer frequency, TF over GST control) with SPIC; 1.18 fold enrichment (6-mer frequency, TF over GST control) with ELF4; 1.42 fold enrichment (6-mer frequency, TF over GST control) with ELK4. The binding signal is 1.5 fold enrichment (6-mer frequency, TF over GST control) in the experiment with ETV2; 1.19 fold enrichment (6-mer frequency, TF over GST control) in the experiment with ELF3; 1.21 fold enrichment (6-mer frequency, TF over GST control) with CRX; 1.1 fold enrichment (6-mer frequency, TF over GST control) in the experiment with ETV1; 1.43 fold enrichment (6-mer frequency, TF over GST control) with ERF; 1.3 fold enrichment (6-mer frequency, TF over GST control) with ETV3L. The binding signal with ETS2 is 1.19 fold enrichment (6-mer frequency, TF over GST control); in the experiment with SPDEF it was 1.23 fold enrichment (6-mer frequency, TF over GST control); with ETV7 it was 1.38 fold enrichment (6-mer frequency, TF over GST control); with ELF5, 1.19 fold enrichment (6-mer frequency, TF over GST control); in the experiment with ETV3 it was 1.18 fold enrichment (6-mer frequency, TF over GST control); in the experiment with ETV6, 1.18 fold enrichment (6-mer frequency, TF over GST control).
